We go through 21 compounds from PubChem BioAssay (NCI).

Values joined by “and” are separate entries in the source; they are usually repeats but may differ in a detail not shown here. Equal entries are not always repeated. This is part of a sample that, as a whole, favours compounds with a hit. Of some 79,000 tested, about 15% had one in any assay. Unmarked numbers belong to inactive results. Active and inactive are the calls of the source. Rule as the data show it: active = growth inhibition above about 70%; inactive = the rest.

The nature of assay [1]: NCI Yeast Anticancer Drug Screen. Data for the rad50 strain (AID 155).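 Also: 0% = growth of vehicle-only cultures of the same strain.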 The note with it: S. cerevisiae rad50 strain growth inhibition, stronger effect = higher value; at 50.0 µM unless noted. In outline: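 Inhibition values express reduced yeast growth in compound-treated cultures relative to vehicle-treated controls.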
Assay [2] is described as follows: NCI Yeast Anticancer Drug Screen. Data for the mec2-1 strain (AID 157). The note with it: S. cerevisiae mec2-1 strain, stronger effect = higher value; at 50.0 µM unless noted. The gist of the method:
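Vehicle-treated cultures served as reference for growth inhibition of compound-exposed mec2-1 yeast.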

Assay [3] is described as follows: NCI Yeast Anticancer Drug Screen. Data for the sgs1 mgt1 strain (AID 161).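 Also: 0% = growth of cultures given vehicle only.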 Particulars: S. cerevisiae sgs1 mgt1 strain, stronger effect = higher value; at 50.0 µM unless noted. The gist of the method: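 Read-out: growth inhibition vs vehicle controls. Cells: mutant yeast strain deficient in DNA damage repair.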
Assay [4] can be described thus: NCI Yeast Anticancer Drug Screen. Data for the cln2 rad14 strain (AID 165).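 Also: 0% = growth equal to vehicle treated cultures.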 The note with it: S. cerevisiae cln2 rad14 strain, stronger effect = higher value; at 50.0 µM unless noted. In outline: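 Each compound was tested on cln2 rad14 yeast. Inhibition of growth was calculated against vehicle-exposed controls.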
Assay [5] is described as follows: NCI Yeast Anticancer Drug Screen. Data for the bub3 strain (AID 167). The note with it: S. cerevisiae bub3 mutant strain, stronger effect = higher value; at 50.0 µM unless noted. In outline:
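Steps: expose the mutant yeast strain to compound; grow alongside vehicle-treated cultures; measure growth; express inhibition against the vehicle cultures.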

Assay [6] can be described thus: NCI Yeast Anticancer Drug Screen. Data for the mlh1 rad18 strain (AID 175). Particulars: S. cerevisiae mlh1 rad18 strain growth inhibition, stronger effect = higher value; at 50.0 µM unless noted. The gist of the method: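 Vehicle-treated cultures served as the reference for growth inhibition in a yeast strain carrying DNA damage repair alterations exposed to each compound.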

Take `Cc1cc[n+](CCC(N)=O)cc1`: the growth inhibition was -10.8% in assay [1]; -30.8% in assay [2]; -3% in assay [3]; 1.85% in assay [4]; -16.9% in assay [5]; -19.9% in assay [6].

Consider `CCC(C(N)=O)c1ccccc1` (stereo unspecified), for which the growth inhibition is -16.3% in assay [1]; -5.65% in assay [2]; 13.9% in assay [3]; -6.75% in assay [4]; -3.9% in assay [5]; -3.6% in assay [6].

For the compound `COC(=O)c1ccc(COC(=O)N2C=CCC2C(=O)O)cc1` (stereo unspecified), the growth inhibition in assay [1] is 20.2%; in assay [2], -19.6%; in assay [3], 13.4%; in assay [4], 11.7%; in assay [5], 4%; in assay [6] it was 1.15%.

As for `Clc1ccc2[nH]c3c(c2c1)CCCC3`, the growth inhibition in assay [1] is 10.7%; in assay [2] it was 0.45%; in assay [3], 28.4%; in assay [4], 1.6%; in assay [5], 2.55%; in assay [6], 28.8%.

Turning to `Cc1cc(Cl)ccc1N=C1NC(=O)C(CC(=O)Nc2ccc([N+](=O)[O-])cc2[N+](=O)[O-])S1` (stereo unspecified), the growth inhibition in assay [1] was 25.1%; in assay [2] it was -4%; in assay [3], 12.1%; in assay [4] it was -58.9%; in assay [5], 13%; in assay [6], 33.1%.

On to `CC(=O)C(C)(CC#N)C(CC=O)CCC#N` (stereo unspecified), for which the growth inhibition in assay [1] is 15.9%; in assay [2], 4.7%; in assay [3] it was 10.2%; in assay [4] it was -1.45%; in assay [5] it was 14%; in assay [6], -1%.

Turning to `O=C(O)CCNC(=O)CNC(=O)OCc1ccccc1`, the growth inhibition in assay [1] is 3.9%; in assay [2], 10.6%; in assay [3] it was -2.85%; in assay [4], 5.55%; in assay [5], -0.25%; in assay [6] it was -9.65%.

`O=c1[nH]c2cccc([N+](=O)[O-])c2c2ccccc12`: the growth inhibition is 5.85% in assay [1]; 26.6% in assay [2]; 14.1% in assay [3]; 23% in assay [4]; -6.35% in assay [5]; 11.2% in assay [6].

`C=C(Br)CNC(=O)C(O)(c1ccccc1)c1ccccc1`: the growth inhibition in assay [1] was -4.15%; in assay [2], 3.65%; in assay [3], 0%; in assay [4] it was -15.6%; in assay [5], 5.15%; in assay [6], -16.9%.

For `O=C(c1ccc(Cl)cc1)c1ccccc1C(=O)c1ccc(Cl)cc1`, the growth inhibition is 0.8% in assay [1]; -12.1% in assay [2]; 6.6% in assay [3]; -4.45% in assay [4]; 23% in assay [5]; 15.1% in assay [6].

`Cc1cc(C)c2c(c1)CC(C)(C)CC2=O`: the growth inhibition is 4% in assay [1]; -7.95% in assay [2]; -1.1% in assay [3]; 2.5% in assay [4]; -4.55% in assay [5]; -2.6% in assay [6].

Take `N=C(N)SCCc1cn2ccccc2n1`: the growth inhibition in assay [1] was -5.45%; in assay [2], -45.9%; in assay [3], -17.1%; in assay [4], 3.65%; in assay [5], -15.8%; in assay [6], 1.05%.

For `O=S(=O)(O)CCCOC1COc2ccccc2OCCOCCOc2ccccc2OC1`, the growth inhibition is -0.65% in assay [1]; 1.65% in assay [2]; -15.5% in assay [3]; -6.45% in assay [4]; -4.1% in assay [5]; -7.55% in assay [6].

For `CCCCCCCCCCCCCCCCCn1nnnc1N`, the growth inhibition in assay [1] is -8.3%; in assay [2], 11.6%; in assay [3], -7.3%; in assay [4], -9.95%; in assay [5], -12.3%; in assay [6], -11.4%.

With `CCS(=O)(=O)c1ccc(NC(=O)OC2CCC3(C)C(=CCC4C3CCC3(C)C(C(C)CCCC(C)C)CCC43)C2)cc1` (stereo unspecified), the growth inhibition in assay [1] was 21.5%; in assay [2] it was 6.15%; in assay [3], 10.2%; in assay [4], 20.4%; in assay [5], -3.25%; in assay [6] it was 3.65%.

For the compound `CSc1ccc(NC(=O)c2ccc(Cl)cc2)cc1`, the growth inhibition was -13.7% in assay [1]; -6.05% in assay [2]; -6.45% in assay [3]; -22.7% in assay [4]; 5.25% in assay [5]; -3.35% in assay [6].

For `CCc1cccc(C(C)C)c1NC(=O)C(=O)Nn1c(=S)[nH]c2ccccc2c1=O`, the growth inhibition was -7.15% in assay [1]; -23.1% in assay [2]; -10.2% in assay [3]; 2.75% in assay [4]; -17.2% in assay [5]; -12.6% in assay [6].

Consider `O=C(Nc1cccc(I)c1)OCCCl`, for which the growth inhibition in assay [1] was 79.8% (active); in assay [2], 7.5%; in assay [3] it was 87.2% (active); in assay [4], 0.4%; in assay [5], -7.55%; in assay [6], 57.2%.

Consider `CCOc1cc(/C=N/NC(=O)c2ccccc2NC(=O)c2ccccc2Cl)ccc1O`, for which the growth inhibition in assay [1] was 11.3%; in assay [2] it was -1.9%; in assay [3] it was -7.05%; in assay [4], -1.8%; in assay [5], 3.05%; in assay [6] it was -9.3%.

Regarding `COc1ccc2c(c1)OC[C@@H]1c3cc(NC(=O)c4ccccc4)c(OCc4ccccc4)cc3N(S(=O)(=O)c3ccccc3)[C@H]21`, the growth inhibition in assay [1] was -23.9%; in assay [2], -13.9%; in assay [3], -2.1%; in assay [4], -2.5%; in assay [5] it was -9%; in assay [6], 9.4%.

For `ClCCOCCOc1ccc(C2CCCCC2)cc1`, the growth inhibition was 12.9% and -1.65% in assay [1]; 11.9% and -0.75% in assay [2]; 56% and -3.65% in assay [3]; 24.1% and -10.8% in assay [4]; 28.2% and 31.4% in assay [5]; 13.8% and 9.05% in assay [6].
